Results taken from PubChem BioAssay (Tox21).
Several values for one entry are separate records, joined by “and”; a condition that tells them apart may be missing. Equal entries are not always repeated. Results filed as inconclusive are left out. A call without a number means that no potency is given here. Some compounds were tested as several samples or in several runs, with calls that do not always agree. Activity calls are given as the source filed them. Calls come from the whole dose curve; as a rule, active = well fitted curve in the direction sought with a large enough effect in the repeat runs; inconclusive = weak or mixed curves; inactive = no such curve, though single readings can be large; an effect the other way counts as inactive or inconclusive.

Experiments:
[1] = molecular target: Cytochrome P450 2C9 (Homo sapiens) (UniProt P11712); assay: Cytochrome P450 Family 2 Subfamily C Member 9 (CYP2C9) small molecule antagonists: luciferase reporter qHTS assay (AID 1671198); note: potency is the fitted concentration of half-maximal effect
Cytochrome P450 2C9 (Homo sapiens), sequence (P11712 whole entry, looked up): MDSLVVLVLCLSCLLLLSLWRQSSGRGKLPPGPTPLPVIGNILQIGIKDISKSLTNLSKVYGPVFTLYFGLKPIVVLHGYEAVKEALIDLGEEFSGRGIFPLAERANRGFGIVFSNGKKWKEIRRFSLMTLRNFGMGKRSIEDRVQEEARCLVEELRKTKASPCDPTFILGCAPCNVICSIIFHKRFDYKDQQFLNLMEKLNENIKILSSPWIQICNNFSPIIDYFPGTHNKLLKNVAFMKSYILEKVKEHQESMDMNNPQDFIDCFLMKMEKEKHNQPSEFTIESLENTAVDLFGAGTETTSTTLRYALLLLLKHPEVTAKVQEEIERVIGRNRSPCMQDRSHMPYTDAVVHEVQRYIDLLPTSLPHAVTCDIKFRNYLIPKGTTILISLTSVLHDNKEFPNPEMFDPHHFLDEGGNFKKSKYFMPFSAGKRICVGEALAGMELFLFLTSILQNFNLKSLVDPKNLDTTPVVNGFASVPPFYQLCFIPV
How it was run: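 P450-Glo proluciferin substrate with CYP2C9 enzyme; 10 min RT preincubation, then NADPH regeneration 1 h at 37C; luciferin detection reagent 20 min RT, luminescence in relative luminescence units.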

[2] = molecular target: Cytochrome P450 1A2 (Homo sapiens) (UniProt P05177); assay: Cytochrome P450 Family 1 Subfamily A Member 2 (CYP1A2) small molecule antagonists: luciferase reporter qHTS assay (AID 1671199); note: potency is the fitted concentration of half-maximal effect
Cytochrome P450 1A2 (Homo sapiens), sequence (P05177 whole entry, looked up): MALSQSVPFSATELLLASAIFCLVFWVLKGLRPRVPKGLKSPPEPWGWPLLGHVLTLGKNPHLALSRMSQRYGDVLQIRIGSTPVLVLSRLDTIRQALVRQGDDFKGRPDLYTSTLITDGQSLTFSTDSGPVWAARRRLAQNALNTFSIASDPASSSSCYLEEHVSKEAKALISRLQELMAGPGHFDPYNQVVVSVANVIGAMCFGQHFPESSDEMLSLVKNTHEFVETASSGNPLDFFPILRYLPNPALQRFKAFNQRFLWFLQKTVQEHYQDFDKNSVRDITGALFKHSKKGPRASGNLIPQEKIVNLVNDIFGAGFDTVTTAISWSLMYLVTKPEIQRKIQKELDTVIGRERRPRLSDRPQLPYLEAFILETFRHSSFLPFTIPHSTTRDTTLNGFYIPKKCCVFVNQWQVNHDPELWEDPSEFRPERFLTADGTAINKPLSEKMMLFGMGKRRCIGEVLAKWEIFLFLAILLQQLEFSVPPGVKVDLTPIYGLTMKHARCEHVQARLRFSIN
How it was run: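 Compounds were incubated with CYP1A2 and a luminogenic proluciferin substrate for 10 min at room temperature before the reaction was started with NADPH regeneration solution. After 1 h, detection reagent was added and light output, proportional to CYP activity, was recorded.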

[3] = molecular target: Voltage-gated inwardly rectifying potassium channel KCNH2 (Homo sapiens) (UniProt Q12809); assay: Human Ether-a-go-go-Related Gene (hERG) channel small molecule antagonists: fluorescence cell-based qHTS assay (AID 1671200);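 note: hERG-expressing U2OS cells given a thallium stimulus after FluxOR II dye loading; series mostly up to about 77 µM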
Voltage-gated inwardly rectifying potassium channel KCNH2 (Homo sapiens), sequence (Q12809 whole entry, looked up): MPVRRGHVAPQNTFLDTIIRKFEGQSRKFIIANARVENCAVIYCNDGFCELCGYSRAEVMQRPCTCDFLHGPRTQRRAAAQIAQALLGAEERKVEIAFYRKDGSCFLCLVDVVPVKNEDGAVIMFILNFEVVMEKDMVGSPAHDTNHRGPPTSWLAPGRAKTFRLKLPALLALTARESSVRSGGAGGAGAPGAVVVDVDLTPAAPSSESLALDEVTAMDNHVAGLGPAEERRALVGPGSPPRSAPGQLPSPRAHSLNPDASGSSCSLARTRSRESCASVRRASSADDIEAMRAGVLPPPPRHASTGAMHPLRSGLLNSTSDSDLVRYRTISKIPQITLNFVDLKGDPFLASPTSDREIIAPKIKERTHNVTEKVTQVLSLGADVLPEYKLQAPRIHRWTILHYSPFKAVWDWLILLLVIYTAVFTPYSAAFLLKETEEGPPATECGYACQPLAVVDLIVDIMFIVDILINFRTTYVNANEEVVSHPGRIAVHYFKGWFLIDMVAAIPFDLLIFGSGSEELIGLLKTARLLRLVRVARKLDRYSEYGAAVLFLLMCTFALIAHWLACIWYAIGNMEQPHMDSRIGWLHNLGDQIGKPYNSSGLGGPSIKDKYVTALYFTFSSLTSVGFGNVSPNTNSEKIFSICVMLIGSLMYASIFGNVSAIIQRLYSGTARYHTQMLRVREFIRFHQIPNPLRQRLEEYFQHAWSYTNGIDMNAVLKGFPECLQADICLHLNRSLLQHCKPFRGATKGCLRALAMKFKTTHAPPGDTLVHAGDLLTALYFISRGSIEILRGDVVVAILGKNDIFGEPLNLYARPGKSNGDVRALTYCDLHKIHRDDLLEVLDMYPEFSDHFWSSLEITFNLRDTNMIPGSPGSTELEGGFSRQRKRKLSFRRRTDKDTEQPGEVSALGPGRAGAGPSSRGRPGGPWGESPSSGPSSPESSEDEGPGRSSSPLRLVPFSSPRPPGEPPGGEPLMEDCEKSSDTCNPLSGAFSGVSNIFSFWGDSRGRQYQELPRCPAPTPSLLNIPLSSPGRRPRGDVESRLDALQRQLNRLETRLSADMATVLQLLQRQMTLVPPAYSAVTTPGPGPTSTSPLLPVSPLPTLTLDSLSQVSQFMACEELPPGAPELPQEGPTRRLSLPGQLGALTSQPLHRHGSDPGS
How it was run: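 First, 1000 cells per well are seeded and cultured overnight at 37 C. Next, FluxOR II dye is loaded for 1 h at room temperature, protected from light. After 10 more minutes, stimulus is added and fluorescence is read.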

[4] = molecular target: Cytochrome P450 3A4 (Homo sapiens) (UniProt P08684); assay: Cytochrome P450 Family 3 Subfamily A Member 4 (CYP3A4) small molecule antagonists: luciferase reporter qHTS assay (AID 1671201); note: potency is the fitted concentration of half-maximal effect
Cytochrome P450 3A4 (Homo sapiens), sequence (P08684 whole entry, looked up): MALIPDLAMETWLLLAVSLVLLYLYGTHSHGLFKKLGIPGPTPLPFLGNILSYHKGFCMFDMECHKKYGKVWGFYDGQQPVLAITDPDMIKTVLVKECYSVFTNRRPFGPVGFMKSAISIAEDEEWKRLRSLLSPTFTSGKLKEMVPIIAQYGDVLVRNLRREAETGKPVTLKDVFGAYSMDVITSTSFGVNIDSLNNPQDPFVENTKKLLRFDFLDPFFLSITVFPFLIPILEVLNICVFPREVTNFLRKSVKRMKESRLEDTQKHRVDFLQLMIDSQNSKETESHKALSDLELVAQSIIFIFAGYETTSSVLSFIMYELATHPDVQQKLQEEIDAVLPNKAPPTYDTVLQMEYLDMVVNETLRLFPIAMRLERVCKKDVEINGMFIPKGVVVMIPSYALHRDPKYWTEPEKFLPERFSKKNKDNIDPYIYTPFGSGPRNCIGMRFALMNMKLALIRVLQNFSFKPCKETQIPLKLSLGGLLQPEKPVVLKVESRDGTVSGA
How it was run: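 Enzyme and proluciferin substrate are mixed with test chemicals for 10 min, then NADPH regeneration system drives turnover for 1 h at room temperature. A detection reagent halts the reaction; luminescence after 20 min gives relative activity.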
Note: nearly all actives have a fitted effect of over 50% in size.

Compound | Potency [1] | Potency [2] | Potency [3] | Potency [4]
COc1c(Cl)ccc(Cl)c1C(=O)O | 39.9 µM (active) | inactive | inactive | inactive
CC(C)=CCC/C(C)=C/C=O | – | inactive | inactive | –
CCOC(=O)CC(=O)OCC | inactive | inactive | inactive | inactive
CC/C=C(\C(=O)N[C@@H]1C(=O)N2C(C(=O)OCOC(=O)C(C)(C)C)=C(COC(N)=O)CS[C@H]12)c1csc(N)n1 | – | 27.5 µM (active) and inactive | inactive | –
O=[N+]([O-])c1cc(C(F)(F)F)ccc1Cl | – | inactive | inactive | –
OB(O)O | inactive | inactive | inactive | inactive
OCC(O)CS (stereo unspecified) | – | inactive | inactive | –
CC(COCC(C)OC(=O)c1ccccc1)OC(=O)c1ccccc1 (stereo unspecified) | 6.28 µM (active) and 5.64 µM (active) | 9.95 µM (active) and 6.33 µM (active) | – | inactive
CCCCCCCCC(=O)O | – | 38.6 µM (active) | inactive | –
Nc1cccc(C(F)(F)F)c1 | inactive | inactive | inactive | inactive
CC(C)c1ccc(C(C)C)cc1 | inactive | – | inactive | inactive
Cc1cccc(C)c1[N+](=O)[O-] | – | inactive | inactive | –
O=C(O)Cc1c[nH]c2ccccc12 | – | inactive | inactive | –
CC(C=O)Cc1ccc(C(C)(C)C)cc1 (stereo unspecified) | 56.4 µM (active) | inactive | inactive | inactive
O=C(c1ccccc1)c1ccc(O)c(O)c1O | 40.3 µM (active) and 63.3 µM (active) | – | inactive | inactive
CCCN(CCC)C(=O)SCC | – | inactive | inactive | –

Compound | Potency [1] | Potency [2] | Potency [3] | Potency [4]
CCc1cccc(CC)c1N | – | 22.6 µM (active) and 5.64 µM (active) | inactive | –
COC(=O)CCCCC(=O)OC | inactive | inactive | inactive | inactive
CN1CCCC1=O | – | inactive | inactive | –
COC(=O)/C=C\C(=O)OC | – | inactive | inactive | –
OCC(CO)(CO)CO | inactive | inactive | inactive | inactive
Oc1ccc(Cc2ccccc2O)cc1 | – | inactive | inactive | –
COc1c2ccoc2cc2oc(=O)ccc12 | 2.89 µM (active) and 2.52 µM (active) | 364 nM (active) and 283 nM (active) | inactive | 6.47 µM (active) and 10 µM (active)
CC(=O)OC[C@H]1O[C@@](COC(C)=O)(O[C@H]2O[C@H](COC(C)=O)[C@@H](OC(C)=O)[C@H](OC(C)=O)[C@H]2OC(C)=O)[C@@H](OC(C)=O)[C@@H]1OC(C)=O | – | inactive | inactive | –
Nc1nc(N)c2nc(-c3ccccc3)c(N)nc2n1 | – | 36 µM (active) and 31.7 µM (active) and 24.5 µM (active) | inactive | –
C=CC(=O)NCOCCCC | – | inactive | inactive | –
CC(=O)C(C)C | – | inactive | inactive | –
CCCOC(=O)NCCCN(C)C | – | inactive | inactive | –
COC(=O)OC | – | inactive | inactive | –
O=C1C(N(CO)C(=O)NCO)N(CO)C(=O)N1CO (stereo unspecified) | inactive | inactive | inactive | inactive
Brc1ccc(Oc2ccc(Br)cc2)cc1 | – | 22.5 µM (active) and 20 µM (active) | – | –
Cc1cc(C)cc(O)c1 | inactive | 35.7 µM (active) and 41.1 µM (active) | inactive | inactive
